PubChem BioAssay (Tox21)
Records with an inconclusive call do not appear. Unmarked numbers belong to inactive results. Active and inactive are the calls of the source. The call rests on the fitted dose curve; in most records, active means well fitted activation curve with a large enough effect in the repeat runs; inconclusive means weak or mixed curves; inactive means flat fitted curve, though single readings scatter.

Assay: A CellTox Green Cytotoxicity Assay to monitor cytotoxicity in HEK293 cells - 8 hour (AID 1224884); further: nearly all actives have a fitted effect of over 35% in size
Settings: CellTox Green fluorescence; series mostly up to 76.8 µM; cytotoxicity increase: at the top concentration
Description: National Center for Advancing Translational Sciences [NCATS]
NIH Chemical Genomics Center [NCGC]
U.S. Environmental Protection Agency [EPA]
National Institutes of Environmental Health Sciences [NIEHS]
National Toxicology Program [NTP]
Cell-based models are critical for drug discovery. Determining the natural cytotoxic effects resulting from test compounds is an essential research activity. A CellTox Green Cytotoxicity Assay to monitor cytotoxicity in real time of continues cell culture during 40 hours of the compound treatment was used to screen Tox21 10K library compounds in Hek293 cells. CellTox Green Cytotoxicity Assay is a nonlytic, homogeneous, biofluorescent method to measure cytotoxicity in cell culture after experimental manipulation. The assay system uses a proprietary asymmetric cyanine dye that is excluded from viable cells but preferentially stains the dead cell's DNA. […] Viable cells produce no appreciable increases in fluorescence. Therefore, the fluorescence signal produced by the binding interaction with dead cell DNA is proportional to cytotoxicity.
The mixture of Hek293 cell suspension and reagents were dispensed at 600cells/6 ul/well in 1536-well tissue culture treated black solid bottom plates using a Multidrop dispenser. After the assay plates were incubated at a 37 C/5% CO2 incubator for 5 hours, 23 nL of compounds dissolved in DMSO, positive and negative controls was transferred to the assay plate by a pintool work station. The plates were incubated at 37 C for 40 hours. The fluorescence intensity were measured at 0h, 8h, 16h, 24h, 32h and 40h time points using ViewLux plate reader during compound treatment.
On the % scale 0 is the no-effect control and ±100 the full control effect; potency means the concentration at half of the fitted maximal effect.

| SMILES | cytotoxicity increase | Potency |
| --- | --- | --- |
| CCCCCCCCOC(=O)CCCCCCCCC(=O)OCCCCCCCC | 20.2% |  |
| CCCCOc1cc(C(=O)NCCN(CC)CC)c2ccccc2n1 | 0.507% [at 35.3 µM] |  |
| CCOc1ccc(NS(=O)(=O)c2ccc(N)cc2)nn1 | -17.5% [at 35.3 µM] |  |
| O=c1[nH]cnc2c1ncn2[C@@H]1O[C@H](CO)[C@@H](O)[C@H]1O | -1.19% [at 35.3 µM] |  |
| CC(C)S | 4.52% |  |
| O=C(CC(=O)C(F)(F)F)c1ccccc1 | 0.918% |  |
| FC(F)(F)C(Cl)(Cl)Cl | -14.1% |  |
| O=CCCc1ccccc1 | -2.5% |  |
| CS(=O)(=O)c1ccc([C@@H](O)[C@@H](CF)NC(=O)C(Cl)Cl)cc1 | 11.4% [at 35.3 µM] |  |
| CC/C=C\CCOC(=O)C(C)C | 9.47% |  |
| Cc1ccc([N+](=O)[O-])c(N)c1 | -4.78% |  |
| CC(C)(C)c1cccc(O)c1 | 0.638% |  |
| NC(Cc1ccc(F)cc1)C(=O)O (stereo not given) | 17.5% [at 6.97 µM] |  |
| C=Cc1ccccc1 | -4.74% |  |
| C1CCOC1 | -7.55% |  |
| CC(Oc1c(Cl)cccc1Cl)C1=NCCN1 (stereo not given) | -4.21% [at 35.3 µM] |  |
| CCCCNC(=S)NCCCC | 23% |  |
| CCCCN1C[C@H](O)[C@@H](O)[C@H](O)[C@H]1CO | -6.22% [at 35.3 µM] |  |
| OCC(CBr)(CBr)CBr | 0.731% |  |
| Cc1c[nH]c(=S)[nH]c1=O | -7.6% |  |

| SMILES | cytotoxicity increase | Potency |
| --- | --- | --- |
| N#Cc1ccc(C(c2ccc(C#N)cc2)n2cncn2)cc1 | -9.11% [at 35.3 µM] |  |
| CC(C)C(=O)OCC(C)(C)C(O)C(C)C (stereo not given) | -4.32% |  |
| CC1(C)S[C@@H]2[C@H](NC(=O)C(C(=O)O)c3ccccc3)C(=O)N2[C@H]1C(=O)O (stereo not given in full) | -3.71% [at 35.3 µM] |  |
| COc1ccccc1OCC(O)COC(N)=O (stereo not given) | -0.575% [at 35.3 µM] |  |
| CCCCNc1ccc(C(=O)OCCN(CC)CC)cc1 | -16.4% [at 35.3 µM] |  |
| CCCN(CCC)C(=O)C(CCC(=O)O)NC(=O)c1ccccc1 (stereo not given) | -12.7% [at 35.3 µM] |  |
| Oc1ccccc1C=NCc1ccccc1 | 0.25% [at 35.3 µM] |  |
| O=C1C=CC(=O)O1 | -2.98% |  |
| CCCCCCCCCC#N | 0.844% |  |
| CC(CNC1CCCCC1)OC(=O)c1ccccc1 (stereo not given) | -18.8% [at 35.3 µM] |  |
| COC(=O)/C=C(/C)N | 13.4% [at 35.3 µM] |  |
| O=[N+]([O-])c1nccn1CO[C@@H](CO)[C@H](O)CO | 14.7% [at 35.3 µM] |  |
| CC(C)C1=CC2=CC[C@@H]3[C@](C)(CCC[C@@]3(C)C(=O)O)[C@H]2CC1 | 0.963% |  |
| CCCC(CCC)(C(=O)OCC)C(=O)OCC | -0.17% [at 35.3 µM] |  |
| NC/C=C/C(=O)O | -4.99% [at 35.3 µM] |  |
| O=C(O)[C@@H]1CSCN1 | 0.527% [at 35.3 µM] |  |
| NNS(=O)(=O)c1ccc(Oc2ccc(S(=O)(=O)NN)cc2)cc1 | 1.61% |  |
| CCCCCCCCCCCCOCCOS(=O)(=O)O |  | 19.5 µM (active) |
| NCCC(O)(P(=O)(O)O)P(=O)(O)O | 5.96% [at 35.3 µM] |  |
| CCC/C=C/CO | -3.4% |  |
